NPC1 prom act – NPC1 promoter activation; Huh7 NPC1 promoter luciferase reporter, 24 h; AID 485313; Potency, µM (doses to about 9.22 µM), without a hit: at the top dose activation, usual class: activators; 320,000 compounds, 2.4% hits; note: % of control where 0% means no effect; nearly all actives have a fitted effect of over 60% in size
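NPC1 promoter–luciferase Huh7 cells; 24 h compound; luminescence.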
SMN2 splice up – increases expression of the SMN2 splice variant; HEK293 SMN2-luciferase splicing reporter, luminescence, 30-36 h; Potency, µM (doses to about 46.1 µM), for the others: top-dose activity change, positive = activation, usual class: activators; 210,000 compounds, 2.8% hits; AID 1458; note: % of control where 0% means no effect; nearly all actives have a fitted effect of over 55% in size
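qHTS luciferase splicing reporter: luminescence rises when SMN2 exon 7 is included in transfected HEK293 cells. Compound exposure lasted 30-36 h at 37C, with 4.5 mM final sodium butyrate as control, followed by a ONE-Glo read.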
Rab9 promoter act – activates the Rab9 promoter | Huh7 Rab9 promoter-luciferase reporter, luminescence, 24 h | AID 485297 | Potency, µM (series often up to 9.22 µM), inactives show at the top dose activation, negative = inhibition, usual class: activators | 320,000 compounds, 2.8% hits; note: % of control where 0% means no effect; nearly all actives have a fitted effect of over 60% in size
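Cell-based reporter: Huh7 stable for Rab9 promoter-driven luciferase, plated in reduced-serum medium with 10% FBS at 1500 cells/well, compound-treated 24 h at 37 °C, luminescence read after 10 min reagent.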
ELG1 genotoxic – genotoxicity induction in ELG1-luciferase HEK293T cells; AID 504466; HEK293T ELG1-luciferase reporter, luminescence, 16 h; Potency, µM (series often up to 46 µM), for the others: at the top dose activity change, positive = activation, actives largely listed as activators; 330,000 compounds, 1.3% hits; note: % of control where 0% means no effect; nearly all actives have a fitted effect of over 60% in size
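Genotoxicity was scored as increased ELG1-luciferase reporter signal, measured by ONE-Glo luminescence (30 min, room temperature). Compound or vehicle exposure of the HEK293T reporter cells lasted 16 hr at 37°C.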
FLuc counter – counter-screen for miR-21 project: firefly luciferase inhibitors or activators | purified FLuc, Km substrates, luminescence inhibition | P08659 | 360,000 compounds, 6.9% hits | Potency, µM (highest dose often 57.5 µM), inactives show at the highest dose activity change, negative = inhibition, hits mostly inhibitors;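 note: plate controls were vehicle for no effect and reference inhibitor for full effect; nearly all actives have a fitted effect of over 55% in size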
Target sequence (P08659 whole entry, looked up): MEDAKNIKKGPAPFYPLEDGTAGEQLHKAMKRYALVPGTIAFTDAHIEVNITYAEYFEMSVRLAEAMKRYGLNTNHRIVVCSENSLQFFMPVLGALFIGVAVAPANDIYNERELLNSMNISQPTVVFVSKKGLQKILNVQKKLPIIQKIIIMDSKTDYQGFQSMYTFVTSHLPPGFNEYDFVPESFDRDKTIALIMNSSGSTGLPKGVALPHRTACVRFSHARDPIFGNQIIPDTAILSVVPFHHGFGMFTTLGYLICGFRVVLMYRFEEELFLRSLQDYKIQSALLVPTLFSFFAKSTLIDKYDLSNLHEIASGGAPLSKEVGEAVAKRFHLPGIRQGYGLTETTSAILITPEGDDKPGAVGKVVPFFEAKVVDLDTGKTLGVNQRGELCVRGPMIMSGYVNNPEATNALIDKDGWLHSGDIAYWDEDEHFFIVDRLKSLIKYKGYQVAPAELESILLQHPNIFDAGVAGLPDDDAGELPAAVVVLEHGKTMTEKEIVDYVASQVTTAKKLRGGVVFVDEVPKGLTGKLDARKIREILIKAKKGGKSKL
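Purified P. pyralis luciferase, 10 nM final, with Km-level 10 uM D-luciferin and 10 uM ATP in 50 mM Tris acetate pH 7.5, 10 mM Mg acetate, 0.01% Tween-20, 0.05% BSA; 6-point qHTS titration about 60 µM downward; luminescence read.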
Starred values were filed as active, the others as inactive; ? = inconclusive; · = no result shown; [ ] = dose if it differs, or a comment. Only some compounds are listed: those with a hit (about 7.5% of all), similar ones and a draw of the others. Calls come from the whole dose curve; as a rule, active = well fitted curve in the direction sought with a large enough effect; inconclusive = small, poorly fitted or top-dose-only effect, or another doubt; inactive = no such curve, though single readings can be large; an effect the other way counts as inactive or inconclusive. Potency is the fitted concentration of half-maximal effect.

SMILES	NPC1 prom act	SMN2 splice up	Rab9 promoter act	ELG1 genotoxic	FLuc counter
C=CCn1c2ccccc2c(=O)c2cc(C#Cc3ccccn3)ccc21	4µM*	·	-4%	3%	7.6µM*
Cc1ccc(/C=N/Nc2ccc(C(=O)O)cc2)s1	?	-98%	?	?	0.54µM*
Cc1cc(C)cc(N(CC(=O)Nc2ccccc2C(=O)N2CCOCC2)S(C)(=O)=O)c1	0%	12%	2%	-1%	1%
COc1ccc(Nc2nc(-c3ccccc3)nc3ccccc23)c(OC)c1	-12%	-12%	-5%	-6%	-19%
Cc1cccc(C)c1NC(=O)C1CCCCN1C (configuration not stated)	0%	-20%	1%	1%	2%
C=CCOC(=O)C1C(=O)CC(C)(O)C(C(=O)OCC=C)C1c1ccc(OC)cc1 (configuration not stated)	-4%	-3%	-2%	-5%	0%
Cc1cc(C)c2[nH]c(=O)c(=O)[nH]c2c1	0%	9%	0%	1%	-4%
CCn1ccc(C(=O)Nc2ccc(N(C)C(C)=O)cc2)n1	22%	18%	?	?	?
C(=N\Nc1ccccn1)/c1c[nH]c2ccccc12	-3%	·	28%	?	15µM*
CCC(=O)Nc1ccc2nc(SCc3ccccc3)sc2c1	·	·	·	·	15µM*
Cc1ccc(-c2nc(-c3nccc4ccccc34)oc2-c2ccccc2)cc1	?	3.5µM*	3.2µM*	?	3µM*
C/C(=C\c1ccccc1)C(=O)Nc1cc(C)on1	20%	-33%	?	?	15µM*
O=C(Nc1ccc(N2CCOCC2)c(Cl)c1)c1cc2ccccc2o1	3.5µM*	27%	3.2µM*	-11%	8.5µM*
O=C(Nc1ccccc1)C1COc2ccccc2O1 (configuration not stated)	25%	·	10%	16%	-15%
O=c1[nH]c(-c2ccccn2)nc(C(F)(F)F)c1Br	-6%	·	-4%	20%	-1%
COc1cc(/C=C2/SC(=S)N(Cc3ccccc3)C2=O)ccc1O	3%	·	-2%	?	27µM*
Cc1nc2ccc(S(=O)(=O)Nc3ccc(-c4nc5cccnc5s4)cc3)cc2s1	3%	?	-3%	11%	?
COc1ccc2nc(N=Nc3ccc(N(C)C)cc3)sc2c1	0.32µM*	-5%	0.71µM*	?	0.067µM*
CCC(CC)C(=O)Nc1nnc(S(=O)(=O)N2CCc3ccccc32)s1	-1%	·	2%	-4%	-4%
Cc1ccccc1OCc1nnc(SCC(=O)Nc2ccc(N3CCOCC3)cc2)n1C	5%	·	6%	13%	?
CN1[C@@H]2CCC[C@H]1CC(NC(=O)c1nn(C)c3ccccc13)C2 (some centres not stated)	-3%	·	1%	7%	11%
Cc1cc(OCC(=O)N(Cc2sccc2C)C2CCS(=O)(=O)C2)ccc1Cl (configuration not stated)	·	8%	·	·	-2%
Cc1ccc(C2=NN(S(C)(=O)=O)C(c3cccs3)C2)cc1 (configuration not stated)	1.8µM*	11µM*	3.5µM*	?	19µM*
COCCCNC(=O)COc1ccc(Br)cc1Cl	?	16µM*	?	?	?
Cc1ccc(-c2cc(-c3ccccc3)no2)c(O)c1	3.2µM*	·	2µM*	0.37µM*	0.17µM*
SMILES	NPC1 prom act	SMN2 splice up	Rab9 promoter act	ELG1 genotoxic	FLuc counter
Cc1ccc(OCCNC(=O)c2ccc(COc3ccccc3)o2)cc1	-2%	·	1%	8%	-8%
CC(C)c1ccccc1NC(=O)CSc1nnc(COc2ccccc2)o1	·	-7%	·	·	2%
O=C(NCc1csc(-c2cccs2)n1)c1ccsc1	20%	·	15%	9%	?
Nc1ccc(C(=O)N/N=C/c2sc(N3CCOCC3)nc2-c2ccccc2)cc1	0%	?	-1%	5%	?
Cc1cccn2cc(-c3ccc(Cl)cc3)nc12	?	·	1.3µM*	2.1µM*	0.38µM*
COc1cccc(NC(=O)N2CCOCC2)c1	6%	-17%	-2%	3%	-4%
CCOC(=O)c1ccc2nc(NC(=O)c3cccs3)sc2c1	0.71µM*	4µM*	0.5µM*	?	1.2µM*
CCN1C(=S)SC(=O)C1=C1C=C(C)N(CCOC)C(C)=C1	0.4µM*	?	0.79µM*	1.6µM*	2.4µM*
CCOC(=O)/C=C/COc1ccccc1[N+](=O)[O-]	15%	24%	?	22%	15µM*
CC[C@H]1C(O)C[C@H]2CCN3C(=O)CCC[C@H]1[C@H]23 (some centres not stated)	·	·	·	4%	·
O=C(c1cccc(C(=O)N2CCN(c3ccccc3F)CC2)c1)N1CCN(c2ccccc2F)CC1	-1%	-49%	-3%	-19%	6%
Cc1cc(C(=O)Nc2nc3c(s2)CCCC3)cs1	?	?	1µM*	?	0.6µM*
Cc1ccc(Nc2nc(N)c([N+](=O)[O-])c(NCCO)n2)cc1C	20%	·	10%	18%	15µM*
O=C1c2cccc(OCC(=O)N3N=C(c4cccs4)CC3c3ccc(F)cc3)c2CCN1Cc1cccnc1 (configuration not stated)	-7%	2%	2%	-8%	2%
Cc1ccc(NC(=S)Nc2cc(C)on2)cc1	1.4µM*	·	2.8µM*	?	27µM*
CN1CCN(c2nc(Nc3ccccc3)nc(N)c2[N+](=O)[O-])CC1	-1%	·	-3%	5%	2%
COc1ccc(NC(=O)CSCc2ccccc2C)cc1	17%	25%	25%	?	?
COc1ccc(/C(N)=N/OC(=O)COc2ccccc2Cl)cc1	7%	?	11%	?	21µM*
Cc1cccc(NC(=O)NC2CCCCCCC2)c1	1.6µM*	·	3.5µM*	?	11µM*
Cc1cc(=O)[nH]c2c(C)cc(S(=O)(=O)N3CCCCC3)cc12	-10%	·	-10%	16µM*	0%
Cc1[nH]n(-c2ccccc2)c(=O)c1N=Nc1cccc(C(=O)O)c1	?	·	1.1µM*	?	0.27µM*
Cc1ccc(NC(=O)CSc2nc3[nH]c(=O)cc(O)c3s2)c(Br)c1	0%	·	-2%	0%	-1%
Cc1ccc(OCCn2cc(C(=O)c3cccs3)c3ccccc32)cc1	·	-30%	·	·	3%
COc1ccc(NC(=O)CN(C)C(=O)c2cc(-c3ccc(Cl)cc3)nc3ccccc23)cc1	2%	·	-1%	-43%	24µM*
CCOC(=O)c1sc(NC(=O)c2ccccc2)cc1C	1.6µM*	11µM*	0.71µM*	1.3µM*	1.1µM*
O=c1c(Br)c(Br)cnn1-c1ccccc1	-41%	-104%	-51%	-19%	5%
Cc1ccc(OCC(=O)O/N=C(\N)c2ccncc2)c(C)c1	3.2µM*	·	3.5µM*	15µM*	11µM*
Cc1ccc2nc(-c3ccc(NC(=O)COc4c(C)ccc(C)c4C)cc3)sc2c1	·	?	·	·	19µM*
S=C(NC1CCCC1)N1CCN(c2ccccn2)CC1	-3%	11%	-2%	1%	-1%
CN1CCN(C2=C(Cl)C(=O)N(CCc3ccccc3)C2=O)CC1	19%	13µM*	?	14%	?
